This passage reports outcome and AC50 results from PubChem BioAssay (EPA / NIEHS).

SMILES strings stand for the structures. The source made the active and inactive calls. Rule for the calls: active = hit-call score of the fitted dose curve at least 0.9, where 1 is the maximum; inactive = score below 0.9.

Common to all, as to settings: mRNA level, 48 h; actives raise or lower the signal
Read-out in assay [1]: ABC Transporter (ABCC2), ABCC2 (gene 1244)
The assay can be described thus: LTEA_HepaRG_ABCC2: Life Technologies and Expression Analysis (LTEA) Assay for ABC Transporter (ABCC2) using HepaRG (AID 2283464). The gist of the method:
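HepaRG cells were plated 48 h, switched to serum-free induction medium, then exposed in duplicate for 48 h to 8 concentrations (top 100 uM, half-log steps, 0.5% DMSO). ABCC2 mRNA was measured by qRT-PCR normalized to ACTB/GAPDH/POLR2A; bidirectional fitting versus DMSO.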

Read-out in assay [2]: Broad substrate specificity ATP-binding cassette transporter ABCG2 (Homo sapiens) (UniProt Q9UNQ0)
Nature of the assay: LTEA_HepaRG_ABCG2: Life Technologies and Expression Analysis (LTEA) Assay for ABC Transporter (ABCG2) using HepaRG (AID 2283465). The gist of the method: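 Gene expression of ABCG2 in HepaRG liver cells is quantified by qRT-PCR following 48 h exposure across an eight-point series topping at 100 uM. Values come from bidirectional fitting relative to DMSO vehicle.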

Read-out in assay [3]: ATP-citrate lyase (ACLY), ACLY (gene 47)
The assay can be described thus: LTEA_HepaRG_ACLY: Life Technologies and Expression Analysis (LTEA) Assay for ATP-citrate lyase (ACLY) using HepaRG (AID 2283466). The gist of the method:
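ACLY expression changes in human HepaRG liver cells are quantified by qRT-PCR after 48 h exposure to test chemicals (maximum 100 uM, half-log steps). Values are fitted in both directions relative to 0.5% DMSO vehicle.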

Read-out in assay [4]: Peroxisomal acyl-coenzyme A oxidase 1 (ACOX1) gene, ACOX1 (gene 51)
The assay can be described thus: LTEA_HepaRG_ACOX1: Life Technologies and Expression Analysis (LTEA) Assay for Peroxisomal acyl-coenzyme A oxidase 1 (ACOX1) gene using HepaRG (AID 2283467). The gist of the method: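 Human HepaRG hepatic cultures, 48 h treatment with test chemicals up to 100 uM. ACOX1 expression read by qRT-PCR relative to 0.5% DMSO vehicle.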

Read-out in assay [5]: Alkaline Phosphatase, Placental (ALPP) gene, ALPP (gene 250)
Nature of the assay: LTEA_HepaRG_ALPP: Life Technologies and Expression Analysis (LTEA) Assay for Alkaline Phosphatase, Placental (ALPP) gene using HepaRG (AID 2283468). The gist of the method: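 Differentiated human HepaRG cells were plated and cultured 48 h, then exposed in duplicate for 48 h in serum-free induction medium to eight half-log concentrations from 100 uM in 0.5% DMSO. ALPP mRNA was measured by TaqMan qRT-PCR, normalized to ACTB, GAPDH, POLR2A.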

Read-out in assay [6]: Bcl-2 (BAX) gene, BAX (gene 581)
Nature of the assay: LTEA_HepaRG_BAX: Life Technologies and Expression Analysis (LTEA) Assay for Bcl-2 (BAX) gene using HepaRG (AID 2283470). The gist of the method:
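Gene expression measured by Fluidigm qRT-PCR with three housekeeping genes for normalisation. HepaRG cells, plated 48 h beforehand, treated 48 h at up to 100 uM (8-point, half-log) in 0.5% DMSO. Bidirectional fitting versus DMSO.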

Read-out in assay [7]: Alpha-fetoprotein (AFP) gene, AFP (gene 174)
The assay can be described thus: LTEA_HepaRG_AFP: Life Technologies and Expression Analysis (LTEA) Assay for Alpha-fetoprotein (AFP) gene using HepaRG (AID 2283472). The gist of the method:
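AFP transcript measured by TaqMan qRT-PCR with three housekeeping genes for normalization, after 48 h chemical treatment of HepaRG cells (top 100 uM, half-log steps, 0.5% DMSO). Gain or loss fitted against vehicle.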

Read-out in assay [8]: BCL2L11 (gene 10018)
Nature of the assay: LTEA_HepaRG_BCL2L11: Life Technologies and Expression Analysis (LTEA) Assay for Bcl-2 (BCL2L11) gene using HepaRG (AID 2283473). In short, it runs like this: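 Differentiated human HepaRG cells in serum-free induction medium were exposed in duplicate for 48 h to eight concentrations (top 100 uM, half-log steps, 0.5% DMSO). BCL2L11 mRNA was quantified by TaqMan qRT-PCR, normalized to ACTB/GAPDH/POLR2A, bidirectional fit versus DMSO.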

Read-out in assay [9]: Apolipoprotein A-V (APOA5) gene, APOA5 (gene 116519)
Nature of the assay: LTEA_HepaRG_APOA5: Life Technologies and Expression Analysis (LTEA) Assay for Apolipoprotein A-V (APOA5) gene using HepaRG (AID 2283474). The gist of the method: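 Differentiated human HepaRG cells were exposed in duplicate for 48 h to eight half-log concentrations from 100 uM in 0.5% DMSO. APOA5 mRNA was quantified by TaqMan qRT-PCR, normalized to ACTB, GAPDH and POLR2A, and fitted bidirectionally against DMSO.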

Read-out in assay [10]: Apoptosis regulator Bcl-2 (Homo sapiens) (UniProt P10415)
Nature of the assay: LTEA_HepaRG_BCL2: Life Technologies and Expression Analysis (LTEA) Assay for Bcl-2 gene using HepaRG (AID 2283475). In short, it runs like this: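 qRT-PCR of BCL2 transcript, normalized to three housekeeping genes (ACTB, GAPDH, POLR2A), after 48 h chemical exposure of HepaRG cells; concentrations top 100 uM with half-log dilutions, 0.5% DMSO vehicle, duplicates; changes up or down fitted relative to vehicle.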

Read-out in assay [11]: Caspase-3 (Homo sapiens) (UniProt P42574)
Nature of the assay: LTEA_HepaRG_CASP3: Life Technologies and Expression Analysis (LTEA) Assay for cysteine-aspartic acid protease (CASP3) using HepaRG (AID 2283477). In short, it runs like this: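 Differentiated human HepaRG cells in serum-free induction medium were exposed 48 h to 8-point half-log concentrations from 100 uM (0.5% DMSO vehicle). CASP3 mRNA was measured by qRT-PCR, normalised to ACTB, GAPDH and POLR2A, with bidirectional fitting against DMSO.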

Read-out in assay [12]: Cytochrome P450 (CYP24A1), CYP24A1 (gene 1591)
The assay can be described thus: LTEA_HepaRG_CYP24A1: Life Technologies and Expression Analysis (LTEA) Assay for Cytochrome P450 (CYP24A1) using HepaRG (AID 2283478). The gist of the method: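 Differentiated HepaRG cells, pre-cultured 48 h, were exposed in duplicate for 48 h in serum-free induction medium to 8 half-log concentrations (top 100 uM, 0.5% DMSO). CYP24A1 mRNA was quantified by TaqMan qRT-PCR, normalized to ACTB/GAPDH/POLR2A, fitted bidirectionally versus DMSO.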

Read-out in assay [13]: Cytochrome P450 (CYP1A2), CYP1A2 (gene 1544)
Nature of the assay: LTEA_HepaRG_CYP1A2: Life Technologies and Expression Analysis (LTEA) Assay for Cytochrome P450 (CYP1A2) using HepaRG (AID 2283479). The gist of the method: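 Differentiated human HepaRG cells in serum-free induction medium were exposed in duplicate for 48 h to 8-point half-log concentrations up to 100 uM in 0.5% DMSO. CYP1A2 mRNA measured by qRT-PCR, normalized to ACTB, GAPDH, POLR2A; bidirectional fit vs DMSO.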

Read-out in assay [14]: cysteine-aspartic acid protease (CASP8), CASP8 (gene 841)
Nature of the assay: LTEA_HepaRG_CASP8: Life Technologies and Expression Analysis (LTEA) Assay for cysteine-aspartic acid protease (CASP8) using HepaRG (AID 2283480). In short, it runs like this:
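Concentration-response in duplicate up to 100 uM (half-log steps, 0.5% DMSO) on differentiated HepaRG cultures for 48 h. Expression change of CASP8 mRNA is determined by TaqMan qRT-PCR with housekeeping-gene normalization.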

Read-out in assay [15]: Cytochrome P450 (CYP2B6), CYP2B6 (gene 1555)
Nature of the assay: LTEA_HepaRG_CYP2B6: Life Technologies and Expression Analysis (LTEA) Assay for Cytochrome P450 (CYP2B6) using HepaRG (AID 2283481). The gist of the method:
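Differentiated HepaRG cells, serum-free induction medium, exposed 48 h in duplicate to 8-point half-log concentrations from 100 uM in 0.5% DMSO. CYP2B6 mRNA by qRT-PCR, normalized to ACTB, GAPDH, POLR2A; bidirectional fit versus DMSO.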

Read-out in assay [16]: Cytochrome P450 2C19 (Homo sapiens) (UniProt P33261)
The assay can be described thus: LTEA_HepaRG_CYP2C19: Life Technologies and Expression Analysis (LTEA) Assay for CYP2C19 using HepaRG (AID 2283482). The gist of the method: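 Differentiated human HepaRG cells were exposed for 48 h in serum-free induction medium to 8 concentrations (top 100 uM, half-log steps, 0.5% DMSO). CYP2C19 mRNA was measured by qRT-PCR, normalized to ACTB/GAPDH/POLR2A, and fitted bidirectionally against DMSO.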

Read-out in assay [17]: CYP2C8 (gene 1558)
Nature of the assay: LTEA_HepaRG_CYP2C8: Life Technologies and Expression Analysis (LTEA) Assay for CYP2C8 using HepaRG (AID 2283483). In short, it runs like this: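 This is a transcriptional endpoint in HepaRG cultures: 48 h exposure, highest concentration 100 uM. CYP2C8 mRNA is quantified by TaqMan qRT-PCR.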

Read-out in assay [18]: CYP2C9 (gene 1559)
The assay can be described thus: LTEA_HepaRG_CYP2C9: Life Technologies and Expression Analysis (LTEA) Assay for CYP2C9 using HepaRG (AID 2283484). The gist of the method:
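Eight-point concentration-response (highest 100 uM, half-log dilutions) in HepaRG cells for 48 h; CYP2C9 expression by qRT-PCR normalized to ACTB, GAPDH, POLR2A. Bidirectional fit, DMSO baseline.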

Read-out in assay [19]: CYP2E1 (gene 1571)
The assay can be described thus: LTEA_HepaRG_CYP2E1: Life Technologies and Expression Analysis (LTEA) Assay for CYP2E1 using HepaRG (AID 2283485). The gist of the method:
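CYP2E1 transcript measured by Fluidigm qRT-PCR against three housekeeping genes in human HepaRG cells treated 48 h (top 100 uM, half-log steps, 0.5% DMSO vehicle). Gain or loss fitted relative to DMSO baseline.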

Read-out in assay [20]: CYP4A11 (gene 1579)
Nature of the assay: LTEA_HepaRG_CYP4A11: Life Technologies and Expression Analysis (LTEA) Assay for CYP4A11 using HepaRG (AID 2283486). In short, it runs like this: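 Differentiated HepaRG cells, serum-free induction medium, exposed 48 h in duplicate to 8-point half-log series from 100 uM in 0.5% DMSO. CYP4A11 mRNA measured by qRT-PCR, normalized to ACTB, GAPDH, POLR2A; bidirectional fit versus DMSO.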

Sequence of Cytochrome P450 2C19 (Homo sapiens) (P33261 whole entry, looked up): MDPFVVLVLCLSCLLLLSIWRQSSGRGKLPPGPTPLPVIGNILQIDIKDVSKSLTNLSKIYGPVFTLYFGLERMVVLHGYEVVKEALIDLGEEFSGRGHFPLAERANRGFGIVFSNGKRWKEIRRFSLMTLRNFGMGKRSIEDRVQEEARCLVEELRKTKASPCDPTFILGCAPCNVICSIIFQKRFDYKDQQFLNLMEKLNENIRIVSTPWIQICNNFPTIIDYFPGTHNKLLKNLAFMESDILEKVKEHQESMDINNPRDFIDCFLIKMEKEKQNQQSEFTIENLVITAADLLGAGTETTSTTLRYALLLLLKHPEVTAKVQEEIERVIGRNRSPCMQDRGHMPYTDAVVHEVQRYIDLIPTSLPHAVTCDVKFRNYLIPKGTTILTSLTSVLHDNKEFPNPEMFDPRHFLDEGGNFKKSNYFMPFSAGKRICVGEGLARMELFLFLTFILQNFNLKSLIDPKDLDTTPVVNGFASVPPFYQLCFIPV
Sequence of Caspase-3 (Homo sapiens) (P42574 whole entry, looked up): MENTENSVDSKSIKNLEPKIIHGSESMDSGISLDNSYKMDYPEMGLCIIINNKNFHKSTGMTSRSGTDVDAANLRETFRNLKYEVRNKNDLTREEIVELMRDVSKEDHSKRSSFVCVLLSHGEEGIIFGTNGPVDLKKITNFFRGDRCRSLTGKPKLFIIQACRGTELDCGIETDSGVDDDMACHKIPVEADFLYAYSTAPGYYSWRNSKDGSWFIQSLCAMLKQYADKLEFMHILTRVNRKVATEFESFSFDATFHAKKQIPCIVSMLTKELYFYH
Sequence of Apoptosis regulator Bcl-2 (Homo sapiens) (P10415 whole entry, looked up): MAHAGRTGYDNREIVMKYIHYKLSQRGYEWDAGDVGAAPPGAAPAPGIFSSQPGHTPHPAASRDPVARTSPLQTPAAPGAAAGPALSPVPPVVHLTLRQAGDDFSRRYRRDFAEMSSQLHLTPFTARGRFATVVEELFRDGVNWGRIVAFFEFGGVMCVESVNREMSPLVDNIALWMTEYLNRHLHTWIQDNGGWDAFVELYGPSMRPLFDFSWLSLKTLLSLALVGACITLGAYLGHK
Sequence of Broad substrate specificity ATP-binding cassette transporter ABCG2 (Homo sapiens) (Q9UNQ0 whole entry, looked up): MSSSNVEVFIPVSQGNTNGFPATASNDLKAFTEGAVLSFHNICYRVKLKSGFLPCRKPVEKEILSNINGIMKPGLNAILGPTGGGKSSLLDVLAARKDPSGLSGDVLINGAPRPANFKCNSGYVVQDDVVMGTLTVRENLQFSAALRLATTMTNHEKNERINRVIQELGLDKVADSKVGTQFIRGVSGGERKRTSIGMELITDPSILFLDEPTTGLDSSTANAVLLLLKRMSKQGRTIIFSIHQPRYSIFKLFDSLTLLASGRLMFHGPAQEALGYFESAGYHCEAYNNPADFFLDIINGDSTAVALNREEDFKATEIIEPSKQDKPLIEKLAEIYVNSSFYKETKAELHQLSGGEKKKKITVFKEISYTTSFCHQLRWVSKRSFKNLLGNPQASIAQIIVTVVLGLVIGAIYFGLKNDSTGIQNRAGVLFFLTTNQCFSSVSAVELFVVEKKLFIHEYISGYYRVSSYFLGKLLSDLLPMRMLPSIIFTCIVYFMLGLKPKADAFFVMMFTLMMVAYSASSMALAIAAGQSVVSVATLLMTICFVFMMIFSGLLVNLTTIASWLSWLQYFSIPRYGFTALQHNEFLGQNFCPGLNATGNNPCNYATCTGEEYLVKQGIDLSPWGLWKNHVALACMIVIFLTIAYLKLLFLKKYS

As to `Oc1cc(Cl)c(Cl)cc1Cl`, the compound was classed as inactive in [1], in assay [2], in assay [3], in [4], in assay [5] and in assay [6]. For the same compound, the outcome in assay [7], in [8], in [9], in assay [10], in [11] and in assay [12] was inactive. Also, the outcome in assay [13], in assay [14], in assay [15], in assay [16], in assay [17] and in assay [18] was inactive. The compound was called inactive in assay [19] and in assay [20].

For the compound `N#Cc1cccnc1`, the result in [1], in assay [2], in [3], in assay [4], in assay [5] and in assay [6] was inactive. The result in assay [7], in assay [8], in [9], in [10], in assay [11] and in assay [12] was inactive. In addition, the call in assay [13], in assay [14], in [15], in assay [16], in assay [17] and in assay [18] was inactive. The compound was called inactive in [19] and in assay [20].

With `CC(C)(C)c1ccccc1O`, the compound was classed as inactive in [1], in [2], in assay [3], in [4], in [5] and in [6]. For the same compound, the outcome in assay [7], in assay [8], in assay [9], in assay [10], in assay [11] and in assay [12] was inactive. For the same compound, the call in [13], in assay [14], in [18] and in assay [20] was inactive. Also, the half-maximal activity concentration (AC50) in assay [15] is 1.63 µM (active); in assay [16] it was 1.47 µM (active); in [17] it was 6.35 µM (active); in assay [19], 15.1 µM (active).
